Source: ChEMBL document CHEMBL1961873, “Compounds: GSK PKIS; Assays: Nanosyn kinase panel” (2012)

Key:
[1] = test system: Epidermal growth factor receptor (Homo sapiens), P00533 [T790M]; conditions: at 1 µM
[2] = test system: Epidermal growth factor receptor (Homo sapiens), P00533 [L858R,T790M]; conditions: at 0.1 µM
[3] = test system: Epidermal growth factor receptor (Homo sapiens), P00533 [L858R,T790M]; conditions: at 1 µM
[4] = molecular target: Ephrin type-A receptor 2 (Homo sapiens) (UniProt P29317); conditions: at 0.1 µM
[5] = molecular target: Ephrin type-A receptor 2 (Homo sapiens) (UniProt P29317); conditions: at 1 µM
[6] = molecular target: T1, Ephrin type-A receptor 3 (Homo sapiens) (UniProt P29320); conditions: at 0.1 µM
T1 sequence (whole entry): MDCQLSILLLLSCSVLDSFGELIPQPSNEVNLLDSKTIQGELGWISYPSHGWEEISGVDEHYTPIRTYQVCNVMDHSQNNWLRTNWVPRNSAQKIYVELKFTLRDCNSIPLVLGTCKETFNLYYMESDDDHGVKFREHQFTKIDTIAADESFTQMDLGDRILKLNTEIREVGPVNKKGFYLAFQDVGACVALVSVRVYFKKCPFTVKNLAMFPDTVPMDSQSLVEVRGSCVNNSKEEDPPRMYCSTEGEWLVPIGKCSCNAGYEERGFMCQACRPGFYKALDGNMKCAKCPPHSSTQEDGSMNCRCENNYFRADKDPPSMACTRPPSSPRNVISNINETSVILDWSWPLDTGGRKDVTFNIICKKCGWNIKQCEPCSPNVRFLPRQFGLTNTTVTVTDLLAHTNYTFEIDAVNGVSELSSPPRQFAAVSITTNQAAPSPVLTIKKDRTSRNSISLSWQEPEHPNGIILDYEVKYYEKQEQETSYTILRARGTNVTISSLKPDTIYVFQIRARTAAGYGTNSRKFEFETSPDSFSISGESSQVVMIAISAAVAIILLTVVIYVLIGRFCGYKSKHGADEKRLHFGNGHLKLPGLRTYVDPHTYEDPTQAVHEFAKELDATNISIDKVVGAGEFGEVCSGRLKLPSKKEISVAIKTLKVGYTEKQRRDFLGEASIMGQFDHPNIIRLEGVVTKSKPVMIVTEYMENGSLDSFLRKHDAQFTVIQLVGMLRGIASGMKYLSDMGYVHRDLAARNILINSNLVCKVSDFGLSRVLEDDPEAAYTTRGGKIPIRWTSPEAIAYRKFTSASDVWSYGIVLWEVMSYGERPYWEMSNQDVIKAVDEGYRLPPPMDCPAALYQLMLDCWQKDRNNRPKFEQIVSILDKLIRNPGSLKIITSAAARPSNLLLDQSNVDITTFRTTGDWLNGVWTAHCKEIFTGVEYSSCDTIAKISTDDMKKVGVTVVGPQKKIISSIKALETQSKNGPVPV

[7] = molecular target: T1, Ephrin type-A receptor 3 (Homo sapiens); conditions: at 1 µM
[8] = molecular target: Ephrin type-A receptor 4 (Homo sapiens) (UniProt P54764); conditions: at 0.1 µM
[9] = molecular target: Ephrin type-A receptor 4 (Homo sapiens) (UniProt P54764); conditions: at 1 µM
[10] = molecular target: T2, Ephrin type-B receptor 2 (Homo sapiens) (UniProt P29323); conditions: at 0.1 µM
T2 sequence (whole entry): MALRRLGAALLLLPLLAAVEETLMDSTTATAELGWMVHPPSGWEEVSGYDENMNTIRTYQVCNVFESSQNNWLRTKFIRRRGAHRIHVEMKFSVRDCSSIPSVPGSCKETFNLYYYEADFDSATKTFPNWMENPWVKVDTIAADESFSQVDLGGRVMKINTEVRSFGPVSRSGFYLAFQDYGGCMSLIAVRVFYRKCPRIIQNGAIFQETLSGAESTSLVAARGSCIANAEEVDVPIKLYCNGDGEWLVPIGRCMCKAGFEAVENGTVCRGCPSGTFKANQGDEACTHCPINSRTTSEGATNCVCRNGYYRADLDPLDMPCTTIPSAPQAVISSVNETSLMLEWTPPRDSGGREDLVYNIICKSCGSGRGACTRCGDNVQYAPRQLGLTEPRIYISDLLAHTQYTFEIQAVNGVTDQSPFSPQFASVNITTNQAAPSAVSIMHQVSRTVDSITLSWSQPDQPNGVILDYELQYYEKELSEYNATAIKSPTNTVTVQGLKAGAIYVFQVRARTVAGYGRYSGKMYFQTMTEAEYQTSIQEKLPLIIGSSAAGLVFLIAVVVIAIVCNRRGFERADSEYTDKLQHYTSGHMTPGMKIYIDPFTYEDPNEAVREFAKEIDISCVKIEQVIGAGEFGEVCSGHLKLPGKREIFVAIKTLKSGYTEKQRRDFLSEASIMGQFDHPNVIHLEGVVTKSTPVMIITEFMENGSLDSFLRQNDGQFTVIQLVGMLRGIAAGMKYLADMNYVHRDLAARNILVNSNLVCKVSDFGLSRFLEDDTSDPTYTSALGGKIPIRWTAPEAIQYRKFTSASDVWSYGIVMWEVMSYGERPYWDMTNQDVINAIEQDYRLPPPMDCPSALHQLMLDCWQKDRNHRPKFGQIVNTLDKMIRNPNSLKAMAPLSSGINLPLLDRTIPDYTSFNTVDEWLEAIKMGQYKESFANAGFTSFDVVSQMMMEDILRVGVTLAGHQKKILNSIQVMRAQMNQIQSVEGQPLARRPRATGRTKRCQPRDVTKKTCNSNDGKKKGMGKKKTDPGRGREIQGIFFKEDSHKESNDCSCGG

[11] = molecular target: T2, Ephrin type-B receptor 2 (Homo sapiens); conditions: at 1 µM
[12] = molecular target: T3, Ephrin type-B receptor 3 (Homo sapiens) (UniProt P54753); conditions: at 0.1 µM
T3 sequence (whole entry): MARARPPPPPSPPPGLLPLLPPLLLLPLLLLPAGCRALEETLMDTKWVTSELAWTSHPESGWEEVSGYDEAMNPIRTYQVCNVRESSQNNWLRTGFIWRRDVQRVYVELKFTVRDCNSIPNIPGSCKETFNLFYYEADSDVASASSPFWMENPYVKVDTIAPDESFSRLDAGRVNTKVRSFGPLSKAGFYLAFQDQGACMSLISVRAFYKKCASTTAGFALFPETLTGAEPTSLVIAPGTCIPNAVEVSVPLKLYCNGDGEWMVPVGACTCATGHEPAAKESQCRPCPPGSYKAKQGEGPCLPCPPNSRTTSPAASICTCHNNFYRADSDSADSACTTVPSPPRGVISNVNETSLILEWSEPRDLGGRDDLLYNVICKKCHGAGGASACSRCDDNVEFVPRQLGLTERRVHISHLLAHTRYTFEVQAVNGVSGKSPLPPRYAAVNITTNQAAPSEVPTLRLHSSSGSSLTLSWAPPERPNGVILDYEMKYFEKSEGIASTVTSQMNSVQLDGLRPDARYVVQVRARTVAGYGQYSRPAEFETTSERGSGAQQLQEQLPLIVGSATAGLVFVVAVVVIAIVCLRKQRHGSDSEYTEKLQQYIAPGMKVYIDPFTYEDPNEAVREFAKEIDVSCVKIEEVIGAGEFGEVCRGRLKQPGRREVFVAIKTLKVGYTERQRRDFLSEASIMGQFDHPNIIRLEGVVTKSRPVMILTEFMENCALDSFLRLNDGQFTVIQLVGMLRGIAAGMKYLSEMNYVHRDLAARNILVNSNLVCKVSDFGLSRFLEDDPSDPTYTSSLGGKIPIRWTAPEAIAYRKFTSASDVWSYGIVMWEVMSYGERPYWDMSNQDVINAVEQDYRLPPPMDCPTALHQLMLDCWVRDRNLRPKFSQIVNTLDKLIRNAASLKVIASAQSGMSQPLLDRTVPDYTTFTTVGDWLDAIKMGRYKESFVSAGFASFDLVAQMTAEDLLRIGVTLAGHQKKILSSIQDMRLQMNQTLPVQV

[13] = molecular target: T3, Ephrin type-B receptor 3 (Homo sapiens); conditions: at 1 µM
[14] = molecular target: T4, Ephrin type-B receptor 4 (Homo sapiens) (UniProt P54760); conditions: at 0.1 µM
T4 sequence (whole entry): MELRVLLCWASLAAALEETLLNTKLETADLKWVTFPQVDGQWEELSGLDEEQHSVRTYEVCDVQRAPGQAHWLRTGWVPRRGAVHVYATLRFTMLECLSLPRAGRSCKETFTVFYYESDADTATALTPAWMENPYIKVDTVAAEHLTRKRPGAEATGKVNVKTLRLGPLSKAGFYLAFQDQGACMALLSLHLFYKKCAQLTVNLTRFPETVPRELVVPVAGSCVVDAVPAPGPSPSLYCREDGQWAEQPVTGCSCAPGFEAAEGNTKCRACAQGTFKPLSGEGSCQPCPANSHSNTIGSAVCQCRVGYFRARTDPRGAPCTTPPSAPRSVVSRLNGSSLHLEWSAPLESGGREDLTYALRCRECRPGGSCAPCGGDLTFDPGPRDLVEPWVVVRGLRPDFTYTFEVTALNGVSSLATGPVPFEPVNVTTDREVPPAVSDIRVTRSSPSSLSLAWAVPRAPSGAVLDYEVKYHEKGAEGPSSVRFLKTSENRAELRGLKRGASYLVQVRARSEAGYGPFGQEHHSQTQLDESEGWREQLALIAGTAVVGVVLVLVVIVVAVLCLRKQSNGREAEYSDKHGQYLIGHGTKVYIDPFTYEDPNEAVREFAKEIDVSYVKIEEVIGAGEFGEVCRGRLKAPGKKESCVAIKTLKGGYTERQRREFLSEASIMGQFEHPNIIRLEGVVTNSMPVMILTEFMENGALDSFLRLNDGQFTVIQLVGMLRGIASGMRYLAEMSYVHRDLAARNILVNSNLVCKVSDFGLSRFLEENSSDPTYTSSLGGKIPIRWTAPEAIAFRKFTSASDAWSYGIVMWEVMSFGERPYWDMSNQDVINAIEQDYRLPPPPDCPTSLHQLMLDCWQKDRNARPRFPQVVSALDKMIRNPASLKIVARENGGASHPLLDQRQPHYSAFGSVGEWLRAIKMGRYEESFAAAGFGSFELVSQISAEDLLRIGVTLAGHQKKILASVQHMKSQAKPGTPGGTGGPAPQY

[15] = molecular target: T4, Ephrin type-B receptor 4 (Homo sapiens); conditions: at 1 µM
[16] = molecular target: Receptor tyrosine-protein kinase erbB-2 (Homo sapiens) (UniProt P04626); conditions: at 0.1 µM
Sequence of Receptor tyrosine-protein kinase erbB-2 (Homo sapiens) (P04626 whole entry): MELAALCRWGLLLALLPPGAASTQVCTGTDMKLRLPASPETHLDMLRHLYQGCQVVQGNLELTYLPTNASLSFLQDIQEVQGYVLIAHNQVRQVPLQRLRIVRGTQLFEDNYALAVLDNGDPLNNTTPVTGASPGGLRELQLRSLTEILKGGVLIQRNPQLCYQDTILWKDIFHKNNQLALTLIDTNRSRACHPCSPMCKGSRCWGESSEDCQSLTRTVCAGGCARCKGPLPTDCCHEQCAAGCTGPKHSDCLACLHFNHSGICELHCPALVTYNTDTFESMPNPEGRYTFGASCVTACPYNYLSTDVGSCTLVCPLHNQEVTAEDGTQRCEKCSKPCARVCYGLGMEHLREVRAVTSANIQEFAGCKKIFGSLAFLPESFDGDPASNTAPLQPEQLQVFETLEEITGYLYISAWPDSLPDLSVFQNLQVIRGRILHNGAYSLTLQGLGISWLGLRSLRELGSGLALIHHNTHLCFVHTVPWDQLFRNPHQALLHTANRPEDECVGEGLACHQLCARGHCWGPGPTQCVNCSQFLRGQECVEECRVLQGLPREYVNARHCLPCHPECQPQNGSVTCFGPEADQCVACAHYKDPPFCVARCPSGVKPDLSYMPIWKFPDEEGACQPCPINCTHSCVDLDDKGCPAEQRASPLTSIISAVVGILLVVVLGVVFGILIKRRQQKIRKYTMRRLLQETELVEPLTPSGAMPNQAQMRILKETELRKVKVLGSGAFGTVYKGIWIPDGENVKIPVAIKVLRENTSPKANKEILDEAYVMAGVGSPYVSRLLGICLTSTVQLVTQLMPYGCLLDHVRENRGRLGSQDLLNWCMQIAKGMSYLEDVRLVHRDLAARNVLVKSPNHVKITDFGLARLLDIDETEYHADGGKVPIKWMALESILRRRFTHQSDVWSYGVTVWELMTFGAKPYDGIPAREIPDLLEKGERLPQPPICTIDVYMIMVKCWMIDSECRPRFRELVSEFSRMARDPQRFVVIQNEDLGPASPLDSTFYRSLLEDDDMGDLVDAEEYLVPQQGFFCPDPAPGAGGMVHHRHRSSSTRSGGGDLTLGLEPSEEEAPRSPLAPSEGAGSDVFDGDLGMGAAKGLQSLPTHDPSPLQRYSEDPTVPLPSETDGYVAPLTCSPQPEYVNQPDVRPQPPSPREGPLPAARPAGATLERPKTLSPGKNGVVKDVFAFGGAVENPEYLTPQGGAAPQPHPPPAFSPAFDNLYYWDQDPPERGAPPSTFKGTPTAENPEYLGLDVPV

[17] = molecular target: Receptor tyrosine-protein kinase erbB-2 (Homo sapiens) (UniProt P04626); conditions: at 1 µM
[18] = molecular target: Receptor tyrosine-protein kinase erbB-4 (Homo sapiens) (UniProt Q15303); conditions: at 0.1 µM
[19] = molecular target: Receptor tyrosine-protein kinase erbB-4 (Homo sapiens) (UniProt Q15303); conditions: at 1 µM
[20] = molecular target: Tyrosine-protein kinase Fer (Homo sapiens) (UniProt P16591); conditions: at 0.1 µM;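 also: reported figures are averaged percent inhibition of FER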
Sequence of Tyrosine-protein kinase Fer (Homo sapiens) (P16591 whole entry, looked up): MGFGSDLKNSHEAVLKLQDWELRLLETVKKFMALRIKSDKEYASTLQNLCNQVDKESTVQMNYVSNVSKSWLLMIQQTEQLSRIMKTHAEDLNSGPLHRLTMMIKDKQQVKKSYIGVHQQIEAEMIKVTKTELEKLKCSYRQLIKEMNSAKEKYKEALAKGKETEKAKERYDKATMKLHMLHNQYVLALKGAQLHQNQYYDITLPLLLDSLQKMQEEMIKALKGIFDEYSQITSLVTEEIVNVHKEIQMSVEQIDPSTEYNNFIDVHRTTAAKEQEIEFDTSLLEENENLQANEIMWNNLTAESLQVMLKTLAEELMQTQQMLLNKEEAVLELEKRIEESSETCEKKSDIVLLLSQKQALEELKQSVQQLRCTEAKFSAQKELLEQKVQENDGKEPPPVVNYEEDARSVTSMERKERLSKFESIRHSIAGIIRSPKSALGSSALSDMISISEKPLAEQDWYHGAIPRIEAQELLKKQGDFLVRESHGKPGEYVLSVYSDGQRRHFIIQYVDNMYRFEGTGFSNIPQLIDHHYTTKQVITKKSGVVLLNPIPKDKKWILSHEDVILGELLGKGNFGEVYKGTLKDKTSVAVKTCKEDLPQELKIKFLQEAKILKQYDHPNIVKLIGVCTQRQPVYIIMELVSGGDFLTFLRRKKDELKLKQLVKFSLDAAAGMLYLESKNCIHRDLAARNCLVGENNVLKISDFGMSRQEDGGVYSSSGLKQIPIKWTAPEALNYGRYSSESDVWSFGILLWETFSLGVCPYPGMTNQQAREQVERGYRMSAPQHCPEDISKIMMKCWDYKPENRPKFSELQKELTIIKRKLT

Sequence of Epidermal growth factor receptor (Homo sapiens), P00533 [T790M] (P00533 whole entry T790M): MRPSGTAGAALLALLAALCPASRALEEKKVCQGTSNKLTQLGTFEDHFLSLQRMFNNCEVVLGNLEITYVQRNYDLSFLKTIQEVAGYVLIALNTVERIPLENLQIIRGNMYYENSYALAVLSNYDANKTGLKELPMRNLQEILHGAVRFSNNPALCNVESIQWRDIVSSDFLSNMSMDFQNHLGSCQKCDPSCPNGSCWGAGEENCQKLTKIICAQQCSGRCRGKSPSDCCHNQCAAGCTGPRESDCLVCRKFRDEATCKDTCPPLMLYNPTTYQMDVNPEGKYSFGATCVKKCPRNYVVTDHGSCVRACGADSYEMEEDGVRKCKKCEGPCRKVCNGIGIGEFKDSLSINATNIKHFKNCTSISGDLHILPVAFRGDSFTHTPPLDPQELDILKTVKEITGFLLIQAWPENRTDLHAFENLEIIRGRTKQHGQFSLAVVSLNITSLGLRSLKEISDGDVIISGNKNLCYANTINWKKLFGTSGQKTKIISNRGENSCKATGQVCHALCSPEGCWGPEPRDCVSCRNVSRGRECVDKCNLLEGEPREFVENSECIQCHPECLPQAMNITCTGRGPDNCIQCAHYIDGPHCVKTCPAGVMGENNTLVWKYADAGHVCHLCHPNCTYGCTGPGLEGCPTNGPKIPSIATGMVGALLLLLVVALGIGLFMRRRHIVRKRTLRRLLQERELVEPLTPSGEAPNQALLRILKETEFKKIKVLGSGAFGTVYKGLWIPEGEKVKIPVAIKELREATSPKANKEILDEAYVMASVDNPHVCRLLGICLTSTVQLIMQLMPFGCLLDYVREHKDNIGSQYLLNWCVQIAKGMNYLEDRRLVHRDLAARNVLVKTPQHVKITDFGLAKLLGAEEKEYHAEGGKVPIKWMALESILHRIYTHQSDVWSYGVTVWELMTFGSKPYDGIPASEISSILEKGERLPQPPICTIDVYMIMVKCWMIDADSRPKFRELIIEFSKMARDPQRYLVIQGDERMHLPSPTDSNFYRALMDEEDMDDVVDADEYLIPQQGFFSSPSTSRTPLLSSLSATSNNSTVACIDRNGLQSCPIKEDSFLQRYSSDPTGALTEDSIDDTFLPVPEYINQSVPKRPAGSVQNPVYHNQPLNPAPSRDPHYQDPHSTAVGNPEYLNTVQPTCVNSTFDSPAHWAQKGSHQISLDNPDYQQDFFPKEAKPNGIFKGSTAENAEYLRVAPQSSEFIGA
Sequence of Epidermal growth factor receptor (Homo sapiens), P00533 [L858R,T790M] (P00533 whole entry T790M/L858R, looked up): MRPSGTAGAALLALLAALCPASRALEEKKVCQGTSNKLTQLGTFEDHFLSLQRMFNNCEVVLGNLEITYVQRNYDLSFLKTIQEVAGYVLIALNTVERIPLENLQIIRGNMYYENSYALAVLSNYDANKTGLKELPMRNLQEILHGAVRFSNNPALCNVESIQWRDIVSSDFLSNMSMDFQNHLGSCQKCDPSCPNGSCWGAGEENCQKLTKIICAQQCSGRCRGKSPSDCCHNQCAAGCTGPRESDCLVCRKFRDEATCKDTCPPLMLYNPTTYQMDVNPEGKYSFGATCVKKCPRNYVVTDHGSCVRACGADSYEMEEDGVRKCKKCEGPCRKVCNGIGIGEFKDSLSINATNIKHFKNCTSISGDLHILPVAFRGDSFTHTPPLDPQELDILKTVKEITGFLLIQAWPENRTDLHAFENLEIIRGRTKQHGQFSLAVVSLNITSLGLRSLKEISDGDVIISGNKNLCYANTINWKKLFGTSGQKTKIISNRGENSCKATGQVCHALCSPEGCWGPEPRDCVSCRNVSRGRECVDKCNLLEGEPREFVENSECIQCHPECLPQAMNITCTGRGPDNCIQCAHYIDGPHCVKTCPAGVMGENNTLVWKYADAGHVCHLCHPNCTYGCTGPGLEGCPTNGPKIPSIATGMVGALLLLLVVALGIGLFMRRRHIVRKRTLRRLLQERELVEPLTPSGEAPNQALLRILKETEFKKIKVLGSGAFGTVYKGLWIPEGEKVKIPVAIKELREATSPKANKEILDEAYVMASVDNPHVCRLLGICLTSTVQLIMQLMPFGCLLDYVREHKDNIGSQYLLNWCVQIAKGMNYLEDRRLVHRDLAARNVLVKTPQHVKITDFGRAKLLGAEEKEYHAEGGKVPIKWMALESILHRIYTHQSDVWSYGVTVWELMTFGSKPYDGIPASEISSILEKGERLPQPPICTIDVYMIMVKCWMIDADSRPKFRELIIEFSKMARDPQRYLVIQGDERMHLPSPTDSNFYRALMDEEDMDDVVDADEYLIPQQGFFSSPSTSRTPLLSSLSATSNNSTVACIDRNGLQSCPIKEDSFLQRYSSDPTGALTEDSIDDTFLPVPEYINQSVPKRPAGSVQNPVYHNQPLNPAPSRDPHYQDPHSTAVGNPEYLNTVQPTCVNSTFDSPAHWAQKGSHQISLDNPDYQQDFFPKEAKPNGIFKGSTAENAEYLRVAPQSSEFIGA

| Compound | inhibition [1] [%] | inhibition [2] [%] | inhibition [3] [%] | inhibition [4] [%] | inhibition [5] [%] | inhibition [6] [%] | inhibition [7] [%] | inhibition [8] [%] | inhibition [9] [%] | inhibition [10] [%] | inhibition [11] [%] | inhibition [12] [%] | inhibition [13] [%] | inhibition [14] [%] | inhibition [15] [%] | inhibition [16] [%] | inhibition [17] [%] | inhibition [18] [%] | inhibition [19] [%] | inhibition [20] [%] |
| --- | --- | --- | --- | --- | --- | --- | --- | --- | --- | --- | --- | --- | --- | --- | --- | --- | --- | --- | --- | --- |
| CCCN(CCS(C)(=O)=O)Cc1ccc(-c2ccc3ncnc(Nc4ccc(OCc5cccc(F)c5)c(Cl)c4)c3c2)o1 | 8.75 | -1 | 3.75 | -2.13 | -0.4 | 2.56 | 2.25 | 5.97 | 5.71 | 4.71 | 5.21 | 4.42 | 2.17 | 3.87 | 1.36 | 19.1 | 82.1 | 76.3 | 79.2 | 2.14 |
| CCN(CC)S(=O)(=O)c1ccc(OC)c(Nc2ncc(-c3ccccc3)o2)c1 | 2.04 | 0.39 | -0.47 | 4.36 | 2.14 | 2.4 | 2.35 | 9.54 | 13.8 | 5.55 | 15.1 | 3.77 | 0.54 | 0.17 | 7.93 | 0.91 | 2.81 | 7.08 | 6.51 | 0.84 |
| Nc1nc(-c2cccc(Cl)c2)c(-c2ccc3ncccc3n2)s1 | 6.65 | 5 | 7.85 | 0.6 | 0.92 | 4.59 | 4.27 | 11 | 14.8 | 6.05 | 15.5 | 5.95 | 5.53 | 2.58 | 3.57 | 2.61 | 5.7 |  | 28.1 | 4.91 |
| CC(C)COC(=O)c1ccc2c(c1)/C(=C/Nc1ccc(S(N)(=O)=O)cc1)C(=O)N2 | -2.28 | -2.38 | 3.71 | -3.29 | -3.24 | -2.74 | 0.31 | -1.11 | 1.79 | -3.84 | -4.93 | 0.34 | -4.87 | -1.38 | 1.51 | -2.55 | -0.17 | -2.58 | -2.34 | 0.76 |
| COc1cccc(-n2ncc3c(N/N=C/c4ccc(F)cc4)ncnc32)c1 | 3.89 | 1.74 | 1.29 | 4.28 | 5.62 | 4.05 | 4.06 | 7.96 | 15.7 | 5.53 | 11.3 | 4.19 | 3.79 | 1.79 | 3.45 | 2.86 | 4.41 | 10.8 | 11.2 | 2.73 |
| COC(=O)Nc1nc2ccc(S(=O)(=O)c3ccc(NC(=O)Nc4cc(C(F)(F)F)ccc4F)cc3)cc2[nH]1 | 0.19 | 0.89 | -0.68 | 2.49 | 6.48 | 3.46 | 4.35 | 4.8 | 9.4 | 6.82 | 14.7 | 5.22 | 0.8 | 2.15 | 3.46 | 0.46 | -2.51 | 9.54 | 12.2 | 3.79 |
| CS(=O)(=O)CCNCc1coc(-c2ccc3ncnc(Nc4ccc(OCc5ccccc5)cc4)c3c2)c1 | 10.3 | -2.4 | 4.59 | 2.56 | 0.15 | 7.79 | 5.01 | 8.01 | 5.86 | 3.86 | 7.45 | 3.83 | 4.34 | 2.88 | 4.04 | 6.1 | 59 | 55.3 | 94.1 | -0.6 |
| FC(F)(F)c1cccc(-c2nn3ncccc3c2-c2ccnc(Nc3ccc4c(c3)OCCO4)n2)c1 | 8.22 | 2.69 | 15.9 | 2.29 | 1.84 | 2.54 | 3.44 | 4.56 | 7.91 | 3.11 | 18.1 | 5.94 | 3 | 2.8 | 21.3 | 1.37 | 11.4 | 48.3 | 81.5 | 0.32 |
